Laboratory results published in the supplement of paper PMC10849652.
The full data set covers some 8,800 targets. This sample favours those with a hit. About 0.5% of all pairs of compound and target were hits. A number with no mark means an inactive call.

Experiments:
Assay in all cases: log2 fold change, soluble protein after heating vs DMSO (PISA); higher = thermal stabilisation; K562 lysate, 10 uM; active = over 0.2 and 3.5 SD of the protein, either way, in both replicates (recomputed)
nilotinib = compound: Cc1cn(-c2cc(NC(=O)c3ccc(C)c(Nc4nccc(-c5cccnc5)n4)c3)cc(C(F)(F)F)c2)cn1 [nilotinib]
Procedure, shortened: (§1)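 Soluble protein was defined as the supernatant remaining after 21,000xg for 90 min, following pooling of heated aliquots and adjustment to 0.5% NP-40 at 4°C. Before that, crude K562 extract at 1 mg/mL protein in PBS pH 7.4 with 1 mM MgCl2 was treated with 10 μM compound for 30 min and heated for 3 min across 48°C-58°C. Quantification used TMTpro 16plex LC-MS/MS with channel sums equalised, and values are log-two fold changes in thermal stability relative to solvent controls from duplicates.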

[1] = compound: Cc1nc(Nc2n[nH]c3c2CN(C(=O)N[C@H](CN(C)C)c2ccccc2)C3(C)C)c2sccc2n1
Procedure, shortened: as §1

dasatinib = compound: Cc1nc(Nc2ncc(C(=O)Nc3c(C)cccc3Cl)s2)cc(N2CCN(CCO)CC2)n1 [dasatinib]
Procedure, shortened: as §1

[2] = compound: Cc1ncc(-c2ccnc(Nc3ccc(S(C)(=O)=O)cc3)n2)n1C(C)C
Procedure, shortened: as §1

[3] = compound: Cn1cc(-c2ccc3c(c2)CCN3C(=O)Cc2cccc(C(F)(F)F)c2)c2c(N)ncnc21
Procedure, shortened: as §1

quisinostat = compound: Cn1cc(CNCC2CCN(c3ncc(C(=O)NO)cn3)CC2)c2ccccc21 [quisinostat]
Procedure, shortened: as §1

tipifarnib = compound: Cn1cncc1[C@@](N)(c1ccc(Cl)cc1)c1ccc2c(c1)c(-c1cccc(Cl)c1)cc(=O)n2C [tipifarnib]
Procedure, shortened: as §1

[4] = compound: NC(=O)Nc1cc(-c2cccc(F)c2)sc1C(=O)N[C@H]1CCCNC1
Procedure, shortened: as §1

[5] = compound: NC(=O)c1cnc(N[C@@H]2CCCC[C@@H]2N)nc1Nc1cccc(-n2nccn2)c1
Procedure, shortened: as §1

[6] = compound: NC1(c2ccc(-c3nc4ccn5c(=O)[nH]nc5c4cc3-c3ccccc3)cc2)CCC1
Procedure, shortened: as §1

[7] = compound: NCC(=O)Nc1ccc(-n2nc(C(F)(F)F)cc2-c2ccc3c(ccc4ccccc43)c2)cc1
Procedure, shortened: as §1

vorinostat = compound: O=C(CCCCCCC(=O)Nc1ccccc1)NO [vorinostat]
Procedure, shortened: as §1

silmitasertib = compound: O=C(O)c1ccc2c(c1)nc(Nc1cccc(Cl)c1)c1ccncc12 [silmitasertib]
Procedure, shortened: as §1

[8] = compound: O=C1NC(=O)C(c2cnc3ccccn23)=C1c1cn2c3c(cc(F)cc13)CN(C(=O)N1CCCCC1)CC2
Procedure, shortened: as §1

entospletinib = compound: c1cn2cc(-c3ccc4cn[nH]c4c3)nc(Nc3ccc(N4CCOCC4)cc3)c2n1 [entospletinib]
Procedure, shortened: as §1

UniProt P80303, sequence (P80303 whole entry, looked up): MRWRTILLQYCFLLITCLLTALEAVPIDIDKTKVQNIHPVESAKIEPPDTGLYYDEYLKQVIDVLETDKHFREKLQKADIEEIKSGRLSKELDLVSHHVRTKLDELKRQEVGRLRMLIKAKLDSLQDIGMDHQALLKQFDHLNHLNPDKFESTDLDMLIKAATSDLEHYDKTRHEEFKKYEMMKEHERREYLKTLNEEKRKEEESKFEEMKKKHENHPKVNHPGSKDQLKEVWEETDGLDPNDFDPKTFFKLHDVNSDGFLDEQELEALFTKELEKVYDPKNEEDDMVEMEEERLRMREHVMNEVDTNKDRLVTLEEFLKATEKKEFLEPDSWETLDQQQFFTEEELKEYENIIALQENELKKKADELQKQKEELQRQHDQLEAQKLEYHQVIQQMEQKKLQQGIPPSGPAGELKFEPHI
UniProt Q460N5, sequence (Q460N5 whole entry, looked up): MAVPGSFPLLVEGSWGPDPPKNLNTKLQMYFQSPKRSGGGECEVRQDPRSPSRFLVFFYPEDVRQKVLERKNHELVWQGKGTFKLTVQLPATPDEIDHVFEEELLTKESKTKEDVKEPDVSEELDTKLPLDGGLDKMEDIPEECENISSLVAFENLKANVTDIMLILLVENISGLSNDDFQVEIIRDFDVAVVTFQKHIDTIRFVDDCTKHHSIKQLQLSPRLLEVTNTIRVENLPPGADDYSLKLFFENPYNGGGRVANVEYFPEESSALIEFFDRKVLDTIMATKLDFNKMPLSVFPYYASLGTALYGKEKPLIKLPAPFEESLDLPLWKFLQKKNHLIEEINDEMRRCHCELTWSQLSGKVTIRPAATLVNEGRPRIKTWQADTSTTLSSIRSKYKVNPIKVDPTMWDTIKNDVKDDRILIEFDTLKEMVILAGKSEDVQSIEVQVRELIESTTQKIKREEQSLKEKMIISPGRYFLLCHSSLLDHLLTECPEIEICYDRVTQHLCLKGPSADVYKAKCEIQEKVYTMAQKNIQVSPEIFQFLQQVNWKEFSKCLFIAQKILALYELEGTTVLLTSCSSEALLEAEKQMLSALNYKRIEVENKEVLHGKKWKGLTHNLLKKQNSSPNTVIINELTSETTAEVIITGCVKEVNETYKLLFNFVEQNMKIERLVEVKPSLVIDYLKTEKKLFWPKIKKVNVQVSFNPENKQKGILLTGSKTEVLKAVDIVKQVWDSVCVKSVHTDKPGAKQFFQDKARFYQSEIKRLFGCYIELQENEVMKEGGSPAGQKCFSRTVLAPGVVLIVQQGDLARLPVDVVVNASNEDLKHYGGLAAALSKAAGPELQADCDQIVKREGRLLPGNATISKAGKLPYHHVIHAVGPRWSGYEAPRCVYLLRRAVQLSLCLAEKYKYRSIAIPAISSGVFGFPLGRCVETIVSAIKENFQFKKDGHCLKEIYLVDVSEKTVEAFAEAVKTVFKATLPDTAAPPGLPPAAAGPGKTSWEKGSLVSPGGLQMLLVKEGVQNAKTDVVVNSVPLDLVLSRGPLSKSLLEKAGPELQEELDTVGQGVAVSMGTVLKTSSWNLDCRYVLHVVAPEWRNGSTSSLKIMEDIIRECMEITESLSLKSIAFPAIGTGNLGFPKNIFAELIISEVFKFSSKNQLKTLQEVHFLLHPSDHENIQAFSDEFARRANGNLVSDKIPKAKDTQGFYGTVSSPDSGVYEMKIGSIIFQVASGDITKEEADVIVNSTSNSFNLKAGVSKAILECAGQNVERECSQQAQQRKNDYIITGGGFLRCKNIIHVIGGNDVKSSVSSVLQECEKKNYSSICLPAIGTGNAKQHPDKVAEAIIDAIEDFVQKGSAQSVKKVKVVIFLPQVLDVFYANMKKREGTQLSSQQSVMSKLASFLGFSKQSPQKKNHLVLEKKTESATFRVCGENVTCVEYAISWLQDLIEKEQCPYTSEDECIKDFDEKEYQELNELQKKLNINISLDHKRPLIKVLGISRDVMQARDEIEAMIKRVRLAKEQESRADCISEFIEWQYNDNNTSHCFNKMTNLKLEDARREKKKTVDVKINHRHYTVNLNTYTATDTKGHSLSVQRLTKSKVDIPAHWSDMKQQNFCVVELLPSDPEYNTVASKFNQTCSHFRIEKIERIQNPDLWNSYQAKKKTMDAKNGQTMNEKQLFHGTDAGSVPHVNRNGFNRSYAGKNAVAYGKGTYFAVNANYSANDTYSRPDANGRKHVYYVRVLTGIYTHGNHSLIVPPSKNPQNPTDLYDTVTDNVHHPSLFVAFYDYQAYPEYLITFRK
UniProt Q8IXH7, sequence (Q8IXH7 whole entry, looked up): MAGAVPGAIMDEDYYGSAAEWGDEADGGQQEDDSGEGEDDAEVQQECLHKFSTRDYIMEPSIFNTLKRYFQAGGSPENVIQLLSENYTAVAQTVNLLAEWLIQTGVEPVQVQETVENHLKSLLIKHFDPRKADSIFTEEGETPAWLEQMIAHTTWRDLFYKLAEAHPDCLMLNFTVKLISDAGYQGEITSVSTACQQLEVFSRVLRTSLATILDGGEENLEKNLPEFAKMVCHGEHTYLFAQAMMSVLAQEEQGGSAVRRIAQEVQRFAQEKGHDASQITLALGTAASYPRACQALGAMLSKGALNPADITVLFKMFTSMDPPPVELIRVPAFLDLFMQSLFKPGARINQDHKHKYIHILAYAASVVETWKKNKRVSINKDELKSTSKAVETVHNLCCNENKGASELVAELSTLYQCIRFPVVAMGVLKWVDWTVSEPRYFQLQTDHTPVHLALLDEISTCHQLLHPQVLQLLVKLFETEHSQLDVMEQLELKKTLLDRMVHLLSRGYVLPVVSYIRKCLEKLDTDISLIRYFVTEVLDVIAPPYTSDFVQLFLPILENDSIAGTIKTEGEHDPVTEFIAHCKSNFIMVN
UniProt P30419, sequence (P30419 whole entry, looked up): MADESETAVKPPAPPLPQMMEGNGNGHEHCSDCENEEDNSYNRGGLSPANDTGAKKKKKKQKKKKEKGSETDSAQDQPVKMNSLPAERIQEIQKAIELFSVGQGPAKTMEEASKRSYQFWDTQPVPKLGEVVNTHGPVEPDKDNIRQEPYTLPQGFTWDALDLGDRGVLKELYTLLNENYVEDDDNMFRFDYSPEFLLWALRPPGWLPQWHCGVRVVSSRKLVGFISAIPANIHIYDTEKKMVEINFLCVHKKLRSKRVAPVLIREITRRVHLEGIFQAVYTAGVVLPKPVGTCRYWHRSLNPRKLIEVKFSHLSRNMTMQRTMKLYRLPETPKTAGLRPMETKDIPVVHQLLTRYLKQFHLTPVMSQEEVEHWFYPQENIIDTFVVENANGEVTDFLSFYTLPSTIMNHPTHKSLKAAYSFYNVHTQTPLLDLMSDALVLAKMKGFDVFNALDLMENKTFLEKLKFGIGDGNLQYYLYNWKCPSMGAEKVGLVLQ
UniProt O43913, sequence (O43913 whole entry, looked up): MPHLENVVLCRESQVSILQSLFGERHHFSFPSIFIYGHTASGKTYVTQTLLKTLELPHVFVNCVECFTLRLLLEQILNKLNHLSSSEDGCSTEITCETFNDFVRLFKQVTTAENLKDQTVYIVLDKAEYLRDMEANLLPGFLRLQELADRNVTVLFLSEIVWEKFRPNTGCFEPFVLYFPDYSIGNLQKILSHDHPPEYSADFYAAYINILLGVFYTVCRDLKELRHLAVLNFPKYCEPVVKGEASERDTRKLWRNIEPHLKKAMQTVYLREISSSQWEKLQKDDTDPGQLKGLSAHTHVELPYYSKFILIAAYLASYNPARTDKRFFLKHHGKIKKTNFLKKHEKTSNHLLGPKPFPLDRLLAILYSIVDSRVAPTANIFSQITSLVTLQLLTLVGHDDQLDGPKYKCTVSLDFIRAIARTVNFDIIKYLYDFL

Target	log2 fold change (nilotinib)	log2 fold change [1]	log2 fold change (dasatinib)	log2 fold change [2]	log2 fold change [3]	log2 fold change (quisinostat)	log2 fold change (tipifarnib)	log2 fold change [4]	log2 fold change [5]	log2 fold change [6]	log2 fold change [7]	log2 fold change (vorinostat)	log2 fold change (silmitasertib)	log2 fold change [8]	log2 fold change (entospletinib)
NELFCD (UniProt Q8IXH7)	-0.024	0.015	-0.019	-0.025	0.034	-0.083	-0.032	0.046	0.013	-0.031	0.023	-0.322 (active)	0.049	-0.005	0.032
ORC5 (UniProt O43913)	-0.043	-0.004	-0.047	0.019	0.098	-0.107	-0.004	0.098	0.047	-0.073	0.023	-0.377 (active)	0.072	0.011	0.066
NMT1 (UniProt P30419)	-0.037	0.044	0.058	-0.016	-0.022	-0.065	0.001	0.007	-0.005	-0.057	-0.35 (active)	0.028	-0.03	-0.036	0.034
PARP14 (UniProt Q460N5)	0.004	-0.022	-0.024	0.068	0.256	-0.025	-0.068	0.128	0.051	-0.09	-0.006	-0.391 (active)	0.009	0.149	-0.014
NUCB2 (UniProt P80303)	-0.016	0.015	0.007	-0.019	-0.009	0.016	0.011	-0.003	-0.001	0.014	0	0.133	-0.026	-0.007	-0.008
